Reference: ChEMBL document CHEMBL3433997, “St. Jude Leishmania screening dataset” (2016)

Assays:
Assay type in all cases: functional
[1] = molecular target: Solute carrier family 2, facilitated glucose transporter member 1 (Homo sapiens) (UniProt P11166); experiment: ST_JUDE_LEISH: Cytotoxicity at 2uM final concentration against transgenic Leishmania Mexicana promastigotes LmGLUT1 that are glucose transport deficient and complemented with the human glucose transporter GLUT1. Activity is measured by DNA content using SYBR green in vitro
[2] = molecular target: Hexose transporter 1 (Plasmodium falciparum) (UniProt O97467); experiment: ST_JUDE_LEISH: Cytotoxicity at 2uM final concentration against transgenic Leishmania Mexicana promastigotes LmPfHT that are glucose transport deficient and complemented with the Plasmodium falciparum hexose transporter. Activity is measured by DNA content using SYBR green in vitro
[3] = molecular target: Glucose transporter (Leishmania mexicana) (UniProt O61059); experiment: ST_JUDE_LEISH: Cytotoxicity at 2uM final concentration against transgenic Leishmania Mexicana promastigotes LmGT2 that are glucose transport deficient and complemented with the L. Mexicana glucose transporter 2. Activity is measured by DNA content using SYBR green in vitro

Solute carrier family 2, facilitated glucose transporter member 1 (Homo sapiens), sequence (P11166 whole entry): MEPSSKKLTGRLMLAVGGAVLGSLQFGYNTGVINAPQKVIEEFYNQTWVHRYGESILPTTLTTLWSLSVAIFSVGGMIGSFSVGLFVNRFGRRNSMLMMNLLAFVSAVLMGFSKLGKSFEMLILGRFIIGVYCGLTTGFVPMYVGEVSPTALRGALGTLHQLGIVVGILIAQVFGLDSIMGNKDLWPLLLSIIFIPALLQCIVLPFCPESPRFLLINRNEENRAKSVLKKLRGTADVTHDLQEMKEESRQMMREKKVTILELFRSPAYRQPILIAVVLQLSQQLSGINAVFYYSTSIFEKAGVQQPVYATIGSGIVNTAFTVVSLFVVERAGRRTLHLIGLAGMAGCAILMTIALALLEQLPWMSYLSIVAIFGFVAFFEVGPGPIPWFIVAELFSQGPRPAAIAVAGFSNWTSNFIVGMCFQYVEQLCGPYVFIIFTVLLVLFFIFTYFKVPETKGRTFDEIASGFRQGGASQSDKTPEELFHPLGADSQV

SMILES	inhibition [1]	inhibition [2]	inhibition [3]
c1ccc(CCNCc2ccc(-c3ccc(CNC4CCN(Cc5ccccc5)CC4)cc3)nc2)cc1	5.76%	11.9%	4.15%
CCCC(=O)c1cnc2c(OCCCc3c[nH]cn3)cccc2c1Nc1c(C)cccc1C	2.21%	1.13%	-1.19%
C=C[C@]1(C)C[C@@H](OC(=O)NC(=O)CCCS(=O)(=O)c2nnc(C)s2)[C@]2(C)[C@H](C)CC[C@]3(CCC(=O)[C@H]32)[C@@H](C)[C@@H]1O	11.1%	11.3%	6.8%
CC(=O)Nc1ccc(CN(Cc2ccc(F)cc2)Cc2ccc3c(c2)OCO3)cc1	2.71%	1.82%	3.2%
c1ccc(CSC2=NNC(c3ccccn3)S2)cc1 (configuration not stated)	0.82%	3.23%	2.48%
C=CCn1ccc2c3c(N)nc(N)nc3ccc21	66%	79.6%	44.1%
O=C(Cn1c(CCc2cccc(F)c2F)cc(=O)c2cccnc21)N(CCN1CCCC1)Cc1ccc(-c2ccc(C(F)(F)F)cc2)cc1	2.13%	2.76%	1.23%
Cc1ccnc(Nc2nc(-c3ccccn3)cs2)c1	10.1%	22.4%	-2.74%
CC1(C)NC(N)=NC(=N)N1OCCNCc1ccc(Cl)cc1	4.58%	4.01%	3.92%
Cc1cccc(CN2CCCN(Cc3ccc(C(=O)Nc4ccc(Cl)cc4)cc3)CC2)c1	11.2%	11.3%	7.83%
COC(=O)c1cccc(CNCc2cccc(-c3ccc(-c4nc5cccc(C)c5[nH]4)cc3)c2)c1	11.9%	7.9%	8.52%
CN(c1ccc(NC(=O)c2cccc(F)c2)cc1)C1CCCN(Cc2cccc(O)c2)C1 (configuration not stated)	-0.85%	-2.67%	-0.73%
O=C(CN1CCC(NCc2cnc(-c3ccc(Cl)cc3)[nH]2)CC1)N1CCc2ccccc21	-1.03%	0.65%	0.77%
Cc1ccc2cc(NCCCCCCCCON3C(N)=NC(N)=NC34CCCCC4)ccc2n1	8.51%	8.23%	9.59%
COc1ccc(CCc2ccc(-c3c(C)[nH]c(C)c(Cl)c3=O)cc2)cc1OC	12%	11%	10.6%
Cc1cccc2nc(-c3ccc(-c4cccc(CNCc5cccc(N)c5)c4)s3)[nH]c12	2.48%	1.7%	2.35%
CCCCCCNC(=O)C1Cc2c([nH]c3ccc(C)cc23)C2(CCN(CCc3ccccc3)CC2)N1 (configuration not stated)	0.36%	1.61%	3.44%
CCOC(=O)c1ccc(-c2cnoc2-c2cc(CC)c(OC)cc2O)o1	-0.08%	1.08%	1.38%
Cc1cccc2nc(-c3cccc(-c4ccc(C(=O)NCc5ccccc5S(C)(=O)=O)cc4)c3)[nH]c12	4.92%	3.13%	2.53%
CN1CCCC(CN2CCN(Cc3cccc(-c4ccc(-c5nc6ccccc6[nH]5)cc4)c3)CC2)C1 (configuration not stated)	7.48%	9.12%	6.63%
c1ccc2[nH]c(-c3ccc(-c4ccc(CNCC5CCCO5)cc4)s3)nc2c1 (configuration not stated)	5.5%	4.61%	5.42%
CC(Oc1ccc(NC(=O)c2cccs2)cc1)C(=O)c1ccc(Cl)cc1 (configuration not stated)	11.3%	10%	7.25%
CN(C)c1ccc(N2C(N)=NC(N)=NC23CCCC3)cc1	-0.69%	-0.9%	-3.85%
Cc1cc(=NN=Cc2ccc(Cl)cc2)c2cc(F)ccc2[nH]1	-0.08%	0.68%	-0.34%
O=C(/C=C/c1ccc(F)cc1)NC1CCC(CCN2CCc3ccccc3CC2)CC1 (configuration not stated)	7.03%	5.64%	2.76%

SMILES	inhibition [1]	inhibition [2]	inhibition [3]
O=C(NCC1CCN(CCN2CCC(c3cn(CCO)c4ccccc34)CC2)CC1)c1ccc(-c2ccc(C(F)(F)F)cc2)cc1	4.27%	5.41%	3.71%
CCN(CCCN1CCCCC1)c1cc(C)nc(Nc2ccc(C)c(C)c2)n1	4.78%	5.75%	4.45%
Cc1ccc(NS(=O)(=O)c2cccs2)cc1-c1cccc(C(=O)Nc2ccc(F)cc2)c1	2%	3.65%	1.16%
Nc1ncc(-c2ccsc2)cc1-c1nc2ccccc2[nH]1	2.86%	6.79%	2.5%
COc1ccc(O)cc1Cc1cnc2nc(N)nc(N)c2c1C	-0.06%	1.16%	0.83%
N#CCCN1CCN(Cc2cccc(-c3ccc(-c4nc5ccccc5[nH]4)s3)c2)CC1	-1.29%	-2.37%	-0.4%
COc1ccc2nc3cc(Cl)ccc3c(NCCCO)c2c1	0.97%	0.85%	2.01%
Clc1ccc2c(Cl)c(CNCCCNc3nc4ccccc4[nH]3)[nH]c2c1	0.17%	0.94%	1.14%
O=C(Nc1ccccc1)N(Cc1ccccc1-c1cccc(CNCc2ccc3c(c2)OCO3)c1)C1CCN(Cc2ccccc2)CC1	-2.93%	-2.6%	-2.56%
O=C(O)c1ccc2c(c1)N(C(=O)CNCc1ccc(F)cc1)CC(=O)N2CCCc1ccccc1	-4.22%	-1.82%	-2.25%
CC(C)(C)c1ccc(OCC(=O)NC2CCN(c3ccnc4cc(Cl)ccc34)C2)cc1 (configuration not stated)	0.64%	0.05%	-1.09%
O=C(NC1CCCCC1)N(Cc1ccc(-c2cccc(CNC3CCCC3)c2)cc1)C1CCN(Cc2ccccc2)CC1	6.18%	7.64%	5.72%
CCCN(C(=O)c1ccccc1C)c1nnc(-c2cccc(C)c2)s1	-3.02%	-1.93%	-2.31%
O=C(Nc1ccc(Cl)cc1)c1ccc(CN2CCCN(Cc3ccccc3)CC2)cc1	1.68%	3.72%	1.45%
CN(C)c1ccc(/C=C2\S/C(=N\c3ccccc3)N(c3ccccc3)C2=O)cc1[N+](=O)[O-]	2.12%	1.07%	-0.79%
CC(C)(C)c1cc(Cl)cc(C(=O)Nc2cc([N+](=O)[O-])ccc2Cl)c1O	5.8%	4.84%	4.28%
CCN1CCN(Cc2ccc3nc(-c4cc(C)n(Cc5cc(Cl)ccc5OCc5ccccc5)n4)[nH]c3c2)CC1	3.5%	3.38%	-0.3%
CCCCCCc1cc2cc(-c3csc(C=Cc4ccccc4)n3)c(=O)oc2cc1O	9.95%	10.6%	9.7%
COc1c(CNCCCCCCNCc2cc(Cl)c3ccccc3c2OC)cc(Cl)c2ccccc12	1.94%	7.04%	-0.2%
Cn1cnc(CCNC(=O)c2ccc(-c3ccc(-c4nc5cc(F)ccc5[nH]4)cc3)cc2)c1	5.05%	5.92%	4.84%
O=C(Nc1ccc(Cl)cc1Cl)N[C@H]1CCN(CCCCCNC(=O)C2CC2c2ccc(Cl)c(Cl)c2)C1 (some centres not stated)	3.75%	4.63%	4.05%
CCN1CCC(N(Cc2ccc(-c3ccc(C(F)(F)F)cc3)cc2)C(=O)Cn2c(CCc3cccc(F)c3F)cc(=O)c3ccc(OCc4ccccc4)cc32)CC1	3.79%	3.24%	3.52%
CCc1ccc(C2CCN(CCCCNC(=O)c3ccc(NC(=O)c4ccc(Cl)cc4)cc3)CC2)c(OCCO)c1	3.01%	2.33%	1.61%
C=CCOc1ccc(C(=O)Nc2nonc2-c2ccc(OC)c(OC)c2)cc1	1%	1.23%	1.78%
